Screening data deposited in PubChem by several laboratories.
CSC inhib – cancer stem cell viability inhibitors, primary screen, luminescence; cancer stem cell-like cells viability; inhibition, % at 7.5 µM; 1.1% of 300,000 active; in the data active = inhibition above about 75%; inconclusive = no clear call, values can overlap the other calls; tested in HMLE shEcad cells
MPTP block – mitochondrial permeability transition pore inhibitors, primary screen, biochemical, isolated mouse mitochondria, absorbance; Ca2+ swelling absorbance, 30 min; inhibition, % at 10 µM; 1.4% of 360,000 active;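 active = inhibition of 50% or more, scaled per plate between neutral and stimulator controls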;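 note: 0% = DMSO wells given calcium and 100% = 1 mM EGTA wells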
Beta apoptosis – inhibitors of cytokine-induced beta cell apoptosis, primary screen, luminescence; INS-1E cytokine-induced death, ATP luminescence, 48 h; percent of positive-control rescue, neutral wells zero; AID 435005, 2010; protection from apoptosis, % (test concentration not listed); 0.8% of 300,000 active;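 active = Every replicate reaches about 75%, or at least half do and their mean reaches it too, limit read from the data; inconclusive = At least half of replicates reach the limit but their mean does not; inactive = Under half of replicates reach the limit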;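 note: 0% = cytokine-treated negative control wells and 100% = positive control rescue; higher means more ATP so stronger rescue from cytokine killing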
GRIN3A LBD mod – binders of NR3A ligand-binding domain, primary screen, biophysical, differential scanning fluorimetry, uHTS. NR3A LBD differential scanning fluorimetry, Tm shift; 0% = protein alone, 100% = glycine-bound protein. 2.5% of 340,000 active. Glutamate receptor ionotropic, NMDA 3A (GRIN3A) ligand-binding domain. Tm shift relative to glycine control, % at 25 µM;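 active = melting temperature shift of at least 10% of the positive control shift, at one fixed dose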
Mdm2 MdmX PPI – inhibitors of human Mdm2-MdmX association, primary screen, cell-based, luminescence, split luciferase, SaOS-2, uHTS; SaOS-2 split-luciferase Mdm2/MdmX complementation; inhibition, % at 8 µM; 3% of 330,000 active;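 active = inhibition of at least 50% at 8 µM in the primary screen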
SKKanGAS inh – S. pyogenes SKKanGAS growth inhibitors in kanamycin, primary screen, streptokinase expression inhibitor project, SKKanGAS strain, BacTiter-Glo luminescence; 1.3% of 300,000 active; inhibition, % at 7.5 µM; 6 h;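 active = mean replicate score, as percent of positive control median, at least 50; inconclusive = mean below 50 but one replicate at or above 50; inactive = mean and every replicate below 50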;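 note: strain carries kanamycin resistance gene driven by streptokinase promoter and grows in 40 µg/ml kanamycin; loss of luminescence reflects streptokinase promoter inhibition or plain growth inhibition; 0% = median of DMSO wells and 100% = positive control at its reference dose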
Mdm2 MdmX conf – Mdm2-MdmX complex disruptors, retested hits, confirmation, luminescence, single concentration. shares compounds with Mdm2 MdmX PPI. Mdm2-MdmX binding, luminescent assay. inhibition, % at 8 µM. 55% of 10,000 active; in the data active = inhibition above about 40%
FLuc counter – full-length luciferase signal inhibition, confirmation, counter-screen for Mdm2/MdmX interaction inhibitor project, cell-based, single concentration, SaOS-2; shares compounds with Mdm2 MdmX PPI; SaOS-2 full-length luciferase counterscreen, luminescence; inhibition, % at 8 µM; 77% of 6,200 active; AID 504607, 2011;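 active = mean inhibition at 8 µM reaching about 37%, which flags the compound as non-specific, limit read from the data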;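 note: p53-null SaOS-2 cells with luciferase driven by a doxycycline-inducible promoter; compound on cells about two nights before reading with doxycycline added after day one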
MPTP counter – fluorescence retest of MPTP screen hits in isolated mitochondria, single concentration; membrane potential, Rhodamine 123 fluorescence; inhibition, % at 10 µM; AID 624504, 2012; shares compounds with MPTP block; 78% of 5,000 active; in the data active = inhibition above about 22%;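 note: 0% = DMSO vehicle and 100% = positive control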
Starred values were filed as active, the others as inactive; ? = inconclusive; . = no result given; ! = a repeat was not active. Sampled rows, rich in hits. Any-hit rate of the full collection: about 6.9%.

SMILES | CSC inhib | MPTP block | Beta apoptosis | GRIN3A LBD mod | Mdm2 MdmX PPI | SKKanGAS inh | Mdm2 MdmX conf | FLuc counter | MPTP counter
CC1(c2nnnn2-c2ccc3c(c2)OCCO3)CCC(=O)N1CCc1ccc(O)cc1 (centres undefined) | . | -0.5 | . | . | . | . | . | . | .
CCCOc1ccc(F)cc1-c1cc(C(=O)NCc2cc(OC)cc(OC)c2)[nH]n1 | . | 0.2 | . | . | . | . | . | . | .
CC1CCC(C(C)C)C(OC(=O)Cn2c(-c3ccc(Cl)cc3)[n+](C)c3ccccc32)C1 (centres undefined) | 60.8 | 53.5* | 99.7* | -3.6 | 100.1* | 6.8 | 96.3* | 52.2* | 78.8*
CC(NCCC(c1ccccc1)c1ccccc1)c1ccccc1 (centres undefined) | 18.2 | 94.3* | 18.7 | 0.6 | 58.1* | 2.3 | 15.9 | . | -2.2
O=C(NCc1nc(-c2ccc(C(F)(F)F)cc2)no1)Nc1ccc(OC(F)(F)F)cc1 | 109.2* | 77.7* | 0.1 | 36.3* | 89.1* | 23.5 | 28.2 | . | 74.2*
C=CCSc1nnc(NC(=O)c2c(CC)noc2C)s1 | -8.0 | -2.0 | 1.9 | -2.3 | 7.7 | 0.2 | . | . | .
Cc1ccc(S(=O)(=O)Nc2ccccc2C(=O)Nc2nc(-c3ccc(F)cc3)cs2)cc1 | 0.1 | 70.1* | 99.3* | 31.1* | 85.8* | 105.6* | 89.6* | 22.4 | 13.9
O=C(NC(NC(=S)Nc1c(Cl)cccc1Cl)C(Cl)(Cl)Cl)c1cccc([N+](=O)[O-])c1 (centres undefined) | 51.4 | 72.7* | 26.9 | 9.2 | 58.1* | 43.7 | 49.8* | 76.2* | 53.9*
Cc1ccc(OCCCN(C)C)c(Br)c1 | -2.6 | 3.0 | -5.8 | 0.4 | -6.6 | 3.1 | . | . | .
COc1ccc(C(=O)c2sc(Nc3ccccc3)nc2C)cc1 | . | -0.2 | . | -10.6 | -10.2 | 11.4 | . | . | .
COc1cccc(NC(=O)c2ccc(-n3cnnn3)cc2)c1 | 2.3 | -2.0 | -3.6 | -4.0 | 14.8 | -4.1 | . | . | .
CCOc1ccc2nc(NC3=NC(C)(C)C=C(C)N3)nc(C)c2c1 | 0.6 | 86.2* | 3.3 | -1.2 | 71.6* | -2.9 | 33.9 | . | 85.0*
CCN1/C(=C/C(C)=C/c2sc3ccccc3[n+]2CC)Sc2ccccc21 | 143.8* | 198.7* | 110.2* | -14.4 | 97.4* | 100.5* | 100.2* | 15.4 | 67.8*
Cc1ccc(NS(=O)(=O)c2cc([N+](=O)[O-])ccc2NNC(=S)Nc2cc(C)ccc2C)c(C)c1 | 80.5* | 109.6* | ? | 20.5* | 93.7* | 40.6 | 88.0* | 38.6* | 67.1*
CC(OC(=O)c1cc(Br)ccc1O)C(=O)Nc1ccc(S(=O)(=O)N2CCCC2)cc1 (centres undefined) | 20.5 | 87.0* | 9.5 | 10.5* | 63.3* | -0.6 | 43.4* | 73.0* | 90.7*
COc1ccc([N+](=O)[O-])cc1NC(=S)NC(NC(=O)C(c1ccccc1)c1ccccc1)C(Cl)(Cl)Cl (centres undefined) | 8.5 | 94.6* | 35.8 | 9.7 | 89.1* | ? | 78.9* | 29.2 | 63.5*
CC1=C/C(=N\OS(=O)(=O)c2ccccc2)C(C)=CC1=O | 118.4* | 98.2* | 112.1* | 3.1 | 96.3* | . | 83.8* | 53.2* | 100.2*
COc1ccc(C(=O)NC2CCN(Cc3c(F)cccc3Cl)CC2)cc1OC | -7.0 | -0.3 | -4.1 | -5.5 | 9.0 | -4.9 | . | . | .
CN(Cc1nc2ccccc2n1C)C(=O)c1ccco1 | -0.3 | -0.7 | . | 1.5 | 12.2 | -0.4 | . | . | .
CCN(CC)CCNC(=O)c1ccc(NC(=O)Nc2cccc3ccccc23)cc1 | -20.8 | 0.5 | 1.0 | -4.4 | -18.7 | -1.8 | . | . | .
CCOC(=O)C1=C(CC)Nc2ccccc2N=C1NC(=O)c1oc2ccccc2c1C | 42.0 | 0.6 | 7.1 | 3.3 | -0.8 | ? | . | . | .
O=C(COc1ccc(Br)cc1)NNC(=O)Cc1ccc(S(=O)(=O)N2CCOCC2)s1 | . | 0.0 | . | -1.2 | . | . | . | . | .
CCOC(=O)[C@]12CCCC=C1N(CCc1ccc(OC)c(OC)c1)C(=O)[C@H](CC(=O)N1CCN(C(=O)C3CC3)CC1)C2 | . | 5.9 | . | . | . | . | . | . | .
COC(=O)[C@]12CCCCC=C1N(Cc1ccc(Cl)cc1Cl)C(=O)[C@H](CC(=O)NCCCN1CCCC1=O)C2 | . | -0.9 | . | . | . | . | . | . | .
CCC1CCCCN1CCCNC(=O)C1CCN(Cc2nc(-c3ccc(Cl)cc3)oc2C)CC1 (centres undefined) | 9.3 | 61.2* | 15.8 | -0.1 | 98.3* | 3.5 | 96.5* | 60.5* | -10.8
SMILES | CSC inhib | MPTP block | Beta apoptosis | GRIN3A LBD mod | Mdm2 MdmX PPI | SKKanGAS inh | Mdm2 MdmX conf | FLuc counter | MPTP counter
CCCCCCc1cc2cc(S(=O)(=O)c3ccc(F)cc3)c(=O)oc2cc1O | 30.1 | 81.4* | 2.7 | 0.9 | 57.5* | 11.8 | 51.2* | 84.8* | 93.1*
Cc1ccc(Nc2n[nH]c(C)c2[N+](=O)[O-])cc1C | 8.2 | 8.5 | 1.7 | -0.6 | -259.1 | 1.5 | . | . | .
COc1ccccc1NC(=O)C(C)OC(=O)C1COc2ccccc2O1 (centres undefined) | . | -0.3 | 0.2 | -1.6 | 0.1 | . | . | . | .
CC(=O)c1ccc(NC(=O)Nc2ccc3c(c2)N(C)C(=O)CS3)cc1 | -1.6 | 96.3* | -5.8 | 19.2* | 69.0* | 18.0 | 35.0 | . | 77.3*
Cc1ccc([C@H]2N[C@]3(CCCN(Cc4ccc(C(F)(F)F)cc4)C3=O)[C@H]3C(=O)N(Cc4ccccc4)C(=O)[C@@H]23)cc1 | . | -2.4 | . | . | . | . | . | . | .
Cc1cc(/C=C2\Sc3ccccc3N2C)cc(C)[n+]1CC1CCCO1 (centres undefined) | . | 74.6* | . | -0.8 | 86.7* | . | 89.5* | 21.3 | 83.8*
O=S(=O)(c1ccccc1)N1CCN(Cc2ccccc2C(F)(F)F)CC1 | -4.8 | 2.2 | -1.1 | 3.6 | 4.3 | . | . | . | .
CC[C@]1(C(=O)OC)[C@H]2C(=O)N(Cc3ccccc3)C(=O)[C@H]2[C@H]2CN=C(SCC3CC3)N21 | . | 0.5 | . | 1.6 | 23.7 | . | . | . | .
Cc1ccc(NC(=O)c2ccc(Nc3c([N+](=O)[O-])cc([N+](=O)[O-])cc3[N+](=O)[O-])cc2)cc1 | 41.5 | 96.3* | 67.0 | -2.9 | 79.2* | 23.0 | 8.0 | . | 74.1*
O=C(Cn1c(Cn2c(-c3cnccn3)nc3ccccc32)nc2ccccc21)c1ccc(OC(F)(F)F)cc1 | . | 1.0 | . | . | . | . | . | . | .
Nc1ccc(C(=O)NNC(=O)C2COc3ccccc3O2)cc1[N+](=O)[O-] (centres undefined) | -8.9 | -1.3 | -3.8 | -1.1 | 3.1 | 0.5 | . | . | .
O=C(NCCCCO)c1c(-c2ccccc2)oc2c1C(OCCCCCO)CCC2 (centres undefined) | . | -0.1 | . | . | . | . | . | . | .
